# From PubChem
# PLCb3 inh: inhibitors of human phospholipase C beta3; Purified PLC-beta3, fluorogenic substrate, fluorescence; inhibition, % at 12.2 µM; 0.18% of 370,000 active; AID 720704; in the data active means inhibition above about 11%;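 further: 0% = median of compound wells on plate and 100% = full blocker control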
# Target sequence (Q01970 whole entry, looked up): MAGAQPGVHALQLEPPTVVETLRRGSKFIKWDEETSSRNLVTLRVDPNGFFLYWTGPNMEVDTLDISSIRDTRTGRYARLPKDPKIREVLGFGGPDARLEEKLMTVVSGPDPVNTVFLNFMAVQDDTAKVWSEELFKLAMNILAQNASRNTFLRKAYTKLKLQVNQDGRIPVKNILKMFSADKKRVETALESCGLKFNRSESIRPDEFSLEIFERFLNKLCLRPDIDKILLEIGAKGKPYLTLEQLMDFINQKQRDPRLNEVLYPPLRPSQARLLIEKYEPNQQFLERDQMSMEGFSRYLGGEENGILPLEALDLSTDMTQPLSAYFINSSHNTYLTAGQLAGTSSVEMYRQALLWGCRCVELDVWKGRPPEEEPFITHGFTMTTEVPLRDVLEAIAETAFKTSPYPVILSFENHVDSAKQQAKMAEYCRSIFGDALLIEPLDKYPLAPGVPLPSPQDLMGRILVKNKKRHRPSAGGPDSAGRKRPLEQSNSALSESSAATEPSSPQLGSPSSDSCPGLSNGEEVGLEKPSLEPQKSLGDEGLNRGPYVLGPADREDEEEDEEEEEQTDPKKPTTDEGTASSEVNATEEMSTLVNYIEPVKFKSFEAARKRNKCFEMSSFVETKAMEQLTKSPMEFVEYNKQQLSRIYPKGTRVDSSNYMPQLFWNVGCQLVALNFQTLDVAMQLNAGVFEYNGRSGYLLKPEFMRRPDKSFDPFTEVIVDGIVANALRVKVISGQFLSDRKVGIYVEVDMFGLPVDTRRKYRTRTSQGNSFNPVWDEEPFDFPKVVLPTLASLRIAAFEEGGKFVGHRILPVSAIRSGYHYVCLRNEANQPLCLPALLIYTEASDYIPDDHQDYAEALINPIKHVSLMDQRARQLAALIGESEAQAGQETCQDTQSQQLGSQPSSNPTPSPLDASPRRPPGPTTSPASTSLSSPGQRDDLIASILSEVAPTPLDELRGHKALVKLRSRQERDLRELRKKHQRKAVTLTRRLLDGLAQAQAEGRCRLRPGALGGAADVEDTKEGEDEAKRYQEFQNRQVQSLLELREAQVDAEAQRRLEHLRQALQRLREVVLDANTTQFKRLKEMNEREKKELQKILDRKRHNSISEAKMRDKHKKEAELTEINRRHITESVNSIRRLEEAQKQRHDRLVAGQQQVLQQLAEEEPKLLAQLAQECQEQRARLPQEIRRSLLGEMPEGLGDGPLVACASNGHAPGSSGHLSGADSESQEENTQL
# FAS TE block: FAS thioesterase (human) inhibition; inhibition, % at 15 µM; 0.67% of 360,000 active; recombinant FAS-TE, OMFH fluorogenic substrate, fluorescence endpoint; P49327;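 active means compounds whose normalised, plate-corrected inhibition of enzyme fluorescence in the single-dose primary screen is 50% or more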;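 further: 0% = DMSO with enzyme and 100% = substrate without enzyme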
# PLCg1 inh: inhibitors of human phospholipase C gamma1 | P19174 | purified PLC-gamma1, fluorogenic substrate, fluorescence | inhibition, % at 12.2 µM | 0.84% of 370,000 active | AID 720700; in the data active means inhibition above about 9.5%
# Cardio protect: myocardial damage modulation in H9c2 cells; H9c2 cardiomyocytes, H2O2 injury protection, ATPLite, 2 h; protection from H2O2 cell death, % at 20 µM; 0.63% of 360,000 active; AID 588492;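 active means compounds giving at least 50% protection of heart cells from peroxide-induced death in the single-dose screen, raw or plate-pattern-corrected value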;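 further: 0% = DMSO wells with peroxide and 100% = DMSO wells without peroxide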
# FAS-TE inh conf: FAS thioesterase (human) inhibition, confirmation; shares compounds with FAS TE block; recombinant FAS-TE, OMFH fluorogenic substrate, fluorescence; inhibition, % at 15 µM; 45% of 2,300 active;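 active means compounds inhibiting the enzyme by at least 50% at 15 µM in any one of the replicates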;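 further: 0% = enzyme with DMSO only and 100% = wells lacking enzyme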
# An asterisk follows results filed as active; / = not tested or not shown. In the library only some 2.2% were active in any assay of this set; here they are far more common.
SMILES,PLCb3 inh,FAS TE block,PLCg1 inh,Cardio protect,FAS-TE inh conf
O[C@H](COc1ccc(F)cc1)CN1CCC(C(O)(c2ccccc2)c2ccccc2)CC1,1,/,4,/,/
CCN(CC)C(=O)C1CCCN(c2ccc([N+](=O)[O-])cc2/C=N/NC(=O)c2cccc(Br)c2)C1 (stereo unspecified),0,86*,0,22,17
COc1ccc(/C=N/Nc2nc(C)cc(-c3ccccc3)n2)c(OC)c1,-8,10,-6,4,/
C=CCN(CC#Cc1ccccc1)CC=C,6,/,2,/,/
CN(C(=O)c1cccc(NC(=O)Cc2ccc(NC(=O)C3CCCN(S(=O)(=O)c4cccc([N+](=O)[O-])c4)C3)cc2)c1)C1CCCC1 (stereo unspecified),-3,69*,1,-7,19
COc1ccc(NC(=O)CN2CCN(c3nc(-c4ccc(F)cc4)cs3)CC2)c(OC)c1,-4,54*,-1,-2,22
CCOC1=C2CN(S(=O)(=O)c3ccc(C)cc3)[C@@H](c3cccc4ccccc34)C[C@H]2[C@H]2C(=O)N(c3ccccc3)C(=O)[C@H]2C1,-1,88*,-1,6,6
COc1cccc([C@@H](NC(=O)C(F)(F)F)[C@@H]2CCCC=C2c2ccccc2)c1,0,/,-2,/,/
CC(=O)Nc1cccc(-c2cnc(NC(C)=O)cn2)c1,-3,-8,-3,2,/
C=CCOc1c(OC)cc(/C=N/Nc2cccc(C(=O)O)c2)c(Br)c1Br,-5,70*,3,-2,84*
O=C1C2ON(c3ccccc3)C(c3cccnc3)C2C(=O)N1c1ccc(Cl)c(Cl)c1 (stereo unspecified),-2,60*,-4,2,60*
CC(=O)N1N=C(c2ccc(Br)cc2)CC1c1cccc([N+](=O)[O-])c1 (stereo unspecified),1,62*,-1,-20,49*
Cc1cc(OCc2cc(C(=O)NC(C)c3c(C)nn(C)c3C)no2)cc(C)c1Cl (stereo unspecified),-8,9,-1,-4,/
O=C(CNC(=O)c1ccccc1O)N/N=C/c1cc(Br)ccc1OC(=O)/C=C/c1ccco1,-17,/,-17,/,/
Cc1ccc(Cn2cc(COC(=O)N3CCOCC3)nn2)cc1,2,/,3,/,/
O=C(Cn1cnc2cc([N+](=O)[O-])ccc2c1=O)Nc1ccc2c(c1)OCO2,0,75*,-1,-1,53*
COc1ccccc1N(C(=O)c1cncc(Br)c1)c1nc(-c2ccc(C)cc2)cs1,0,56*,4,-10,9
COC(=O)C1CCN(C(=O)COC(=O)c2cc([N+](=O)[O-])ccc2N2CCOCC2)CC1,-13,69*,1,-5,71*
COC(=O)c1cc(OC)c(OC)cc1NC(=O)Nc1ccc(OC)cc1,1,-9,0,6,/
CN(CCO)c1cc(NCCCN2CCC(Cc3ccccc3)CC2)c2nonc2c1[N+](=O)[O-],-7,68*,-3,3,42*
CC(c1ccccc1)n1c(SCC(=O)N2CC(=O)Nc3ccccc32)nc2ccccc2c1=O (stereo unspecified),-1,56*,6,13,27
O=C(N[C@H](C(=O)N1CCC[C@H]1C(=O)NC1CCCC1)C1CCCCC1)c1nccs1,-3,/,-1,/,/
Cc1ccc(-n2c(SCC(=O)Nc3ccc4c(c3)OCCO4)nnc2-c2cccnc2)cc1,0,/,-2,/,/
Cc1ccc2nc(N3CCN(C(=O)c4ccc(F)cc4)CC3)c(C#N)cc2c1,-162,-11,-123,6,/
N#Cc1cc(-c2ccccc2)nc(Oc2ccc(Cl)cc2)n1,1,65*,3,-11,53*
SMILES,PLCb3 inh,FAS TE block,PLCg1 inh,Cardio protect,FAS-TE inh conf
Nn1c(SCC(=O)Nc2ccccc2-c2ccccc2)nnc1-c1cc(-c2ccc(F)cc2)n[nH]1,0,/,-3,/,/
OC(c1ccccc1)(c1ccccc1)C1CCN(CCCOc2ccc(-c3ccncc3)cc2)CC1,-7,/,-5,/,/
O=C1CSc2ccc(C(=O)N3CCCC(C(=O)N4CCCCC4)C3)cc2N1 (stereo unspecified),-1,/,-1,/,/
Cc1cc(C)c(C#N)c(SCC(O)COc2ccc(Br)cc2)n1 (stereo unspecified),-8,63*,-1,8,18
O=C1c2cccc3cccc(c23)C(=O)N1OS(=O)(=O)c1ccc(Cl)cc1,-6,52*,-5,32,14
O=C(CN1CCSC1=NCc1ccccc1)c1ccc(Cl)c(Cl)c1,4,54*,0,1,41
CCc1c(-c2cccc(OC)c2)ncn1CCc1ccccc1OC,1,/,3,/,/
CC#CCN1c2ccccc2[C@]23C[C@@H](C(=O)OC)N(C(=O)c4cc(C)oc4C)C2=NC(C(=O)OC)=C(C(=O)OC)[C@H]13,1,59*,1,36,19
O=C(CCCc1ccccc1)Nc1cccc([N+](=O)[O-])c1,1,66*,7,-6,60*
C=CCOC(=O)COc1ccc2c(C)c(CC)c(=O)oc2c1,-143,70*,-94,15,73*
CCn1cc(C(=O)NCc2ccco2)c(=O)c2cc(S(=O)(=O)N3CCC(C)CC3)ccc21,3,74*,-1,-4,84*
COc1cccc(-c2nnc3sc(-c4ccco4)nn23)c1,3,0,-13,17,/
O=C(NCC1CCCCC1)C12CN(Cc3ccccc3)CC1C(c1cccc([N+](=O)[O-])c1)=NO2 (stereo unspecified),-1,54*,-2,0,30
CCOC(=O)CNS(=O)(=O)c1cc(-c2nnc(Nc3ccc4c(c3)OCO4)c3ccccc23)ccc1C,-27,27,-27,26,/
CCOC(=O)N1CCN(C(=O)C[C@H]2C[C@@]3(C(=O)OC)C(=C[C@H](C(C)C)O[C@@H]3C3CC3)N(Cc3ccco3)C2=O)CC1,2,/,0,/,/
O=C1C2C3C=CC(c4ccccc4)(C2C(=O)N1c1cccc(Cl)c1)C1C(=O)N(c2cccc(Cl)c2)C(=O)C31 (stereo unspecified),5,65*,2,-5,39
COC(=O)[C@]12C[C@H](CC(=O)NCc3cccc(C(F)(F)F)c3)C(=O)N(CCc3ccc(OC)c(OC)c3)C1=C[C@H](C1CCCC1)O[C@@H]2C,0,/,1,/,/
COc1cccc(NC(=O)COc2c(F)c(F)c(C(F)(F)F)c(F)c2F)c1,1,58*,1,-9,37*
Nc1nnnn1/N=C/C=C/c1ccccc1,-1,-5,1,-4,/
O=C(NCc1ccccc1)C(c1ccc(F)cc1)N(Cc1ccco1)C(=O)c1ccccn1 (stereo unspecified),1,0,0,26,/
CCOC(=O)C1CCN(c2cc3c(cc2NC(=O)c2ccccc2F)n(C)c(=O)n3C)CC1,-162,-7,-97,20,/
Cc1cccc(CNc2ncc(-c3cccc([N+](=O)[O-])c3)n2C)c1,-1,18,1,-2,/
